Drawing on PubChem BioAssay (NCATS), this text covers Potency and outcome for 14 compounds.

Assay [1] can be described thus: Tertiary RLuc qRT-PCR qHTS assay for Zika virus inhibitors (AID 1347169). Note: nearly all actives have a fitted effect of over 55% in size. Note: potency is the fitted concentration of half-maximal effect. The gist of the method:
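Luminescence read-out: live-cell Renilla luciferase substrate applied to infected Vero cells, signal measured after 1-1.5 hrs. Cells had received compound before ZIKV-RLuc (Cambodian strain, MOI 1-2) infection and were incubated 48-72 hrs at 37 degrees C.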

A short description of assay [2]: OV-KATE Cancer Cell Toxicity qHTS against the NCATS CANVASS Library (AID 1347345). The gist of the method: (§1)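 Viability read-out: CellTiter-Glo luminescence after 72 h compound exposure at 37 °C/5% CO2. Cells plated at 1000/well, 4 h pre-incubation; 11-point titration. Bortezomib served as control.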
Assay [3] is described as follows: HPAF-II Cancer Cell Toxicity qHTS against the NCATS CANVASS Library (AID 1347346). Note: series mostly up to about 38 µM; nearly all actives have a fitted effect of over 55% in size. The gist of the method:
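1000 HPAF-II cells/well; 4 h pre-incubation; 11-pnt compound titration; 72 h, 37 degrees C/5% CO2; CellTiter-Glo, 15 min RT; luminescence read.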

The nature of assay [4]: UWB1.289 Cancer Cell Toxicity qHTS against the NCATS CANVASS Library (AID 1347347). Note: potency is the fitted concentration of half-maximal effect; nearly all actives have a fitted effect of over 60% in size. The conditions noted are these: UWB1.289 viability, CellTiter-Glo luminescence, 72 h. The gist of the method: as §1
Assay [5] can be described thus: OV-SAHO Cancer Cell Toxicity qHTS against the NCATS CANVASS Library (AID 1347348). Note: series mostly up to about 38 µM; nearly all actives have a fitted effect of over 55% in size. An excerpt: Natural products and their derivatives continue to be wellsprings of nascent therapeutic potential. However, many laboratories have limited resources for biological evaluation, leaving their previously isolated or synthesized compounds largely or completely untested. To address this issue, the Canvass library of natural products was assembled (https://tripod.nih.gov/canvass), in collaboration with academic and industry researchers, for quantitative high-throughput screening (qHTS) across a diverse set of cell-based and biochemical assays. The pure (>85% purity by liquid chromatography/mass spectrometry [LC/MS]) Canvass library of 346 natural products were submitted by 45 academic laboratories and companies around the world. […] The library was formatted into 1536-well plates and evaluated in 50 qHTS (in an 11-pnt concentration series) bioassays with broad scope of disease-relevant mechanisms. The resulting data set from 50 different assays was then systematically analyzed to identify overall trends and specific natural products with interesting biological activities. […]
Cancer Cell Toxicity protocol for cell lines COV-362, OV-KATE, OV-SAHO, UWB1.289, UWB1.289-WTBRCA1, HEK-293, HPAF-II, Panc-1005, SW1088, or U-118MG. […] Luminescence signal was acquired via the ViewLux plate reader (PerkinElmer) using a clear filter, 2 second exposure and 2x binning settings.

Assay [6] can be described thus: Panc-1005 Cancer Cell Toxicity qHTS against the NCATS CANVASS Library (AID 1347349). Note: nearly all actives have a fitted effect of over 60% in size. Note: potency is the fitted concentration of half-maximal effect. The gist of the method:
as §1

Assay [7] addresses Lysine-specific demethylase 5B (Homo sapiens) (UniProt Q9UGL1). Briefly: Optimization screen for KDM5B Histone Demethylases FDH coupled qHTS against the LOPAC library (AID 1347166). The gist of the method: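 KDM5BDeltaAP (200nM final) in 50mM HEPES pH 7.5, 0.01% Tween-20 was preincubated with compound for 10 min at room temperature. A substrate mix of 12.5uM H3K4Me3, 25uM a-ketoglutarate, ascorbate, Fe2+, NAD+ and formaldehyde dehydrogenase was then added. NADH fluorescence (340/450 nm) was read initially and after 30 min.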

A short description of assay [8]: Vero cells viability qHTS for Zika virus inhibitors (AID 1347167). An excerpt: Avindra Nath, Ph.D., National Institute of Neurological Disorders and Stroke (NINDS), Bethesda, MD
Radhakrishnan Padmanabhan, Ph.D., Georgetown University (GU), Washington D.C.
Zika Virus causes congenital defects, including microcephaly and is associated with Guillain-Barre syndrome, eningoencephalitis and myelitis in infected adult. […] Using a target-based approach, we hope to establish a screening paradigm to uncover novel, cell-active NS2B-NS3 protease (Zika Virus) specific inhibitors from NCATS' collection of small molecules using qHTS.
Four assay panel was created to identify potential Zika Virus inhibitors. Namely, (1) GU unlinked NS2B-NS3 AMC tagged protease qHTS, (2) GU unlinked NS2B-NS3 Rhodamine tagged protease qHTS, (3) NINDS linked NS2B-NS3 AMC tagged protease qHTS, (4) NINDS linked NS2B-NS3 Rhodamine tagged protease qHTS. Identified inhibitors were screened against the Vero and HepG2 cell viability assays using CellTiter Glo to exclude cytotoxic compounds.
Early Translation Branch (ETB)
National Center for Advancing Translational Sciences (NCATS), Rockville, MD
National Institute of Health (NIH), Bethesda, Maryland
Vero and HepG2 Cell Viability Assay:
Vero and HepG2 cell cytotoxicity were determined using a luminescent readout with CellTiter Glo reagent (Promega, Madison, WI), which is based on measuring the ATP content within cells. Briefly, 4 microL of Vero or HepG2 cells at 2.5 x 10^5 cells/mL in DMEM containing 4% FBS were dispensed into 1536-well solid bottom tissue treated white plate using a Multidrop Combi dispenser (Thermo Scientific). Plates were incubated at 37 degrees C, 95% humidity, and 5% CO2 overnight to allow for cell attachment. Compounds were dissolved in DMSO at different concentrations and transferred via pintool (Wako Automation), for a final concentration of 0.029 µM - 57 microM. Plates were again incubated for 24 to 48 hours, followed by a 2 microL addition of CellTiter Glo. Finally, plates were incubated for 30 minutes at 37 degrees C and 5% CO2 before being read on a ViewLux (Perkin Elmer) for luminescence.

Assay [9] in a line: HepG2 cells viability qHTS for Zika virus inhibitors (AID 1347168). Note: potency is the fitted concentration of half-maximal effect. The gist of the method:
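To flag cytotoxic protease inhibitors, viability is measured by ATP-dependent luminescence (CellTiter Glo) after cells attached overnight receive compound for 24 to 48 hours in DMEM with 4% FBS.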

Assay [10] can be described thus: SW1088 Cancer Cell Toxicity qHTS against the NCATS CANVASS Library (AID 1347350). Note: potency is the fitted concentration of half-maximal effect; nearly all actives have a fitted effect of over 75% in size. The conditions noted are these: SW1088 viability, CellTiter-Glo luminescence, 72 h. An outline of the steps:
as §1

Results filed as inconclusive are left out. A call without a number means that no potency is given here. Activity calls are given as the source filed them. Calls come from the whole dose curve; as a rule, active = well fitted curve in the direction sought with a large enough effect; inconclusive = small, poorly fitted or top-dose-only effect, or another doubt; inactive = no such curve, though single readings can be large; an effect the other way counts as inactive or inconclusive.

Lysine-specific demethylase 5B (Homo sapiens), sequence (Q9UGL1 whole entry, looked up): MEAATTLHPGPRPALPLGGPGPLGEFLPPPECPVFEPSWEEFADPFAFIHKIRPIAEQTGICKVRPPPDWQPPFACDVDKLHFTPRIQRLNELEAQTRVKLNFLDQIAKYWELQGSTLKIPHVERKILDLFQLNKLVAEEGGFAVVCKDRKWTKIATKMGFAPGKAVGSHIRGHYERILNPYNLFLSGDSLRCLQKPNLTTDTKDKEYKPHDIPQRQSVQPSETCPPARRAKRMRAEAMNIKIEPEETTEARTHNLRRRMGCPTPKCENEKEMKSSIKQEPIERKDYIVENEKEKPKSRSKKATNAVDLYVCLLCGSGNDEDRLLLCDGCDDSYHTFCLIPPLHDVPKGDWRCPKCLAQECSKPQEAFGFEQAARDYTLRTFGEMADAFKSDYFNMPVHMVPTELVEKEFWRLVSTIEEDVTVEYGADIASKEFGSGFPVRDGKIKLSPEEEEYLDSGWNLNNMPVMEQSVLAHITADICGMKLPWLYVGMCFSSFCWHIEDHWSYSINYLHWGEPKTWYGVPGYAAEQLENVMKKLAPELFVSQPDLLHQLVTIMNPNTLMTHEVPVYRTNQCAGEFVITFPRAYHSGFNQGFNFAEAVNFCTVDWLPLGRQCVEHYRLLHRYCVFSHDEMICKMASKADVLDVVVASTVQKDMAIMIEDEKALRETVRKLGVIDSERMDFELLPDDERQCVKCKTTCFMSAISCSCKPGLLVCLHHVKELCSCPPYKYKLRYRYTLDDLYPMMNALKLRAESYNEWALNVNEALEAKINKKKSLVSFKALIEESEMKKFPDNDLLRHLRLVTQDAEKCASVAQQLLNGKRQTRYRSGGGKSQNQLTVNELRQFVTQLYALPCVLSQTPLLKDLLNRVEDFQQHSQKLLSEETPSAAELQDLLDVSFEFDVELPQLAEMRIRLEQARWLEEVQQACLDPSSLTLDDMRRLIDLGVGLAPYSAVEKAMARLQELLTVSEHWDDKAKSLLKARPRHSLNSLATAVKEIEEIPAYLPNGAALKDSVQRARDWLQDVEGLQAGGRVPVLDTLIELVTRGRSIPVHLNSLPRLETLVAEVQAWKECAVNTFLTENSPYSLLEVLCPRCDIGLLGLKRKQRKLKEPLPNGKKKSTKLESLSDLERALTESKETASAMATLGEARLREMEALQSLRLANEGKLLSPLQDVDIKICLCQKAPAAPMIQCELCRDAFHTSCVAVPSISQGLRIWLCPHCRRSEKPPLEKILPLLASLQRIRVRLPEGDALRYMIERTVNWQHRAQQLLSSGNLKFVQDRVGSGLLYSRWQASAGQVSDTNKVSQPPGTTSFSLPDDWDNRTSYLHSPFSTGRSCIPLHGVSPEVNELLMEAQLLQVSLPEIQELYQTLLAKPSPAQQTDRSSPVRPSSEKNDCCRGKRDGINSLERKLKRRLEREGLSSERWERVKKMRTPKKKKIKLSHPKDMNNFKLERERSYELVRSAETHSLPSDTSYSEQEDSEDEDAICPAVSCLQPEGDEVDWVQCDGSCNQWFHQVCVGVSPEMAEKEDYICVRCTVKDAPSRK

Take `O=c1c(O)c(-c2ccc(O)c(O)c2)oc2cc(O)ccc12`: the Potency entry in assay [1] and in assay [6] was “inactive” each time. Further, the result in assay [2], in assay [3] and in [5] was inactive. Moreover, in assay [4], the Potency was 7.47 µM (active).

Turning to `CN[C@H](CC(C)C)C(=O)N[C@H]1C(=O)N[C@@H](CC(N)=O)C(=O)N[C@@H]2C(=O)N[C@H]3C(=O)N[C@H](C(=O)N[C@H](C(=O)O)c4cc(O)cc(O)c4-c4cc3ccc4O)[C@H](O)c3ccc(c(Cl)c3)Oc3cc2cc(c3O[C@@H]2O[C@H](CO)[C@@H](O)[C@H](O)[C@@H]2O[C@H]2C[C@](C)(N)[C@H](O)[C@H](C)O2)Oc2ccc(cc2Cl)[C@H]1O`, the compound was classed as inactive in assay [7].

As to `CC(C)c1cc(C(C)C)c(CC(=O)NS(=O)(=O)Oc2c(C(C)C)cccc2C(C)C)c(C(C)C)c1`, in assay [8], the outcome was inactive. Besides, the Potency in [1] is 5.87 µM (active).

On to `C[C@H]1COc2c(N3CCN(C)CC3)c(F)cc3c(=O)c(C(=O)O)cn1c23`, for which, in assay [8], the compound was classed as inactive. In addition, the Potency entry in assay [9] and in assay [1] was “inactive” each time.

Turning to `CN(C)CC(=O)N1CCC(c2ccc(NC(=O)c3ncc(C#N)[nH]3)c(C3=CCCCC3)c2)CC1`, the Potency entry in assay [1] was “inactive”.

For `COc1ccc(S(=O)(=O)Nc2cc(-c3c(O)ccc4ccccc34)c(O)c3ccccc23)cc1`, the call in assay [8] was inactive.

As to `C=C(C)[C@@H]1CC[C@]2(C(=O)O)CC[C@]3(C)[C@H](CC[C@@H]4[C@@]5(C)CC[C@H](O)C(C)(C)[C@@H]5CC[C@]43C)[C@@H]12`, the Potency is 18.8 µM (active) in [6] and 4.73 µM (active) in assay [10].

Regarding `CNC(=O)c1cccc(-c2ccc3c(N4CCOC[C@H]4C)nc(N4CCOC[C@H]4C)nc3n2)c1`, the outcome in [8] was inactive. The Potency entry in assay [9] was “inactive”.

For the compound `CCCCCCCCc1ccc(CCC(N)(CO)CO)cc1`, the results for the Potency in assay [9] and in assay [1] were 26.2 µM (active) and 16.5 µM (active), respectively.

`CN[C@@H]1C[C@H]2O[C@@](C)([C@H]1OC)n1c3ccccc3c3c4c(c5c6ccccc6n2c5c31)C(=O)N[C@H]4O`: the Potency in [9] is 10.4 µM (active).

Turning to `O=c1[nH]c(=O)n([C@H]2C[C@@H](O)[C@@H](CO)O2)cc1C=CBr`, the compound was classed as inactive in assay [7].

Take `COc1ccc2cc([S+]([O-])Cc3ncc(C)c(OC)c3C)nc2c1`: the result in [7] was inactive.

Take `c1cc(N[C@@H]2CCNC2)nc(-c2cnc3ccc(-c4cn[nH]c4)cn23)c1`: the compound was classed as inactive in assay [8]. Moreover, the Potency result in [9] and in assay [1] was “inactive” in each case.

For `Cc1ccc(-n2[nH]c(C)c(N=Nc3cccc(-c4cccc(C(=O)O)c4)c3O)c2=O)cc1C`, in [8], the call was inactive. Also, the Potency result in [9] is “inactive”.
